The values that follow come from PubChem BioAssay (NCI).

Test systems include DU-145 prostate; K-562 leukemia; MALME-3M melanoma; MDA-MB-231 breast; RXF 393 renal; SF-268 CNS; SF-295 CNS; SF-539 CNS; UACC-257 melanoma; M14 melanoma; HCT-15 colon; HT29 colon; SNB-75 CNS; SNB-19 CNS; U251 CNS; PC-3 prostate; SK-MEL-5 melanoma; UACC-62 melanoma; LOX IMVI melanoma; SK-MEL-28 melanoma.
Assay in all cases: NCI-60 one-dose screen, 48 h (100 = growth as untreated, 0 = no growth, -100 = all killed)
Conditions in all cases: 10 µM unless noted

The panel holds about 83,000 compounds, 20% with a hit somewhere; the sample as a whole holds those more often.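 Step 1: grow cells in 96-well plates. Step 2: add test compound at a single concentration. Step 3: incubate 48 h. Step 4: record percent growth.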 A number with no mark means an inactive call. Calls of active or inactive are those of the source. How the source made its calls: active means growth percent below 10; inactive means the rest.

Take `CCCC/C=C/[C@@H]1C[C@H]1CCO`: the growth with DU-145 prostate is 116%; in the assay on K-562 leukemia it was 103%; with MALME-3M melanoma, 93.6%; in the assay on MDA-MB-231 breast, 99.2%; in the assay on RXF 393 renal, 108%; in the assay with SF-268 CNS, 104%. The growth with SF-295 CNS is 98.2%; with SF-539 CNS, 103%; in the assay with UACC-257 melanoma it was 91.5%; in the assay with M14 melanoma it was 98.9%; with HCT-15 colon, 97.7%; in the assay with HT29 colon, 97.2%. The growth with SNB-75 CNS was 90.3%; in the assay with SNB-19 CNS, 96.3%; in the assay with U251 CNS, 101%; in the assay with PC-3 prostate, 95.5%; with SK-MEL-5 melanoma it was 99.3%; in the assay with UACC-62 melanoma, 92.4%. Further, the values for the growth in the assay with LOX IMVI melanoma and in the assay with SK-MEL-28 melanoma were 98.2% and 98.1%, respectively.
As for `COCCOc1cc2ncnc(N3CCN(c4ncc(S(=O)(=O)N5CCCCC5)cn4)CC3)c2cc1OCCOC`, the growth in the assay on DU-145 prostate is 102%; in the assay with K-562 leukemia, 96.3%; with MALME-3M melanoma, 93.8%; with MDA-MB-231 breast it was 106%; in the assay on RXF 393 renal it was 110%; with SF-268 CNS, 93.3%. In addition, the growth was 99.6% in the assay with SF-295 CNS; 107% in the assay on SF-539 CNS; 101% with UACC-257 melanoma; 97.8% with M14 melanoma; 89.9% in the assay with HCT-15 colon; 109% in the assay with HT29 colon. Further, the growth was 110% in the assay with SNB-75 CNS; 96.2% in the assay with SNB-19 CNS; 97.7% in the assay with U251 CNS; 88.7% in the assay with PC-3 prostate; 102% in the assay on SK-MEL-5 melanoma; 95.3% in the assay with UACC-62 melanoma. Further, the growth was 87.4% in the assay on LOX IMVI melanoma and 112% in the assay on SK-MEL-28 melanoma.
Take `N#CC1=C(N)Oc2c(sc3c(Br)cccc23)C1c1ccc(Cl)cc1` (stereo not given): the growth is 20% in the assay on DU-145 prostate; 7.37% (active) with K-562 leukemia; 50.4% with MALME-3M melanoma; 9.21% (active) in the assay on MDA-MB-231 breast; -18% (active) in the assay with RXF 393 renal; 20.2% in the assay on SF-268 CNS. For the same compound, the growth was 6.9% (active) in the assay on SF-295 CNS; -38.2% (active) in the assay on SF-539 CNS; 64% in the assay on UACC-257 melanoma; 1.7% (active) in the assay on M14 melanoma; 8.47% (active) with HCT-15 colon; -14.2% (active) in the assay with HT29 colon. In addition, the growth in the assay with SNB-75 CNS is 4.29% (active); in the assay with SNB-19 CNS, 37%; in the assay with U251 CNS it was 7.28% (active); in the assay on PC-3 prostate, 17.3%; with SK-MEL-5 melanoma, 17.3%; in the assay with UACC-62 melanoma it was 10.3%. For the same compound, the growth was 23.3% in the assay with LOX IMVI melanoma and 44.8% in the assay on SK-MEL-28 melanoma.
Consider `N#Cc1nc(-c2ccc(Cl)cc2)oc1S(=O)(=O)N1CCN(c2ccc(F)cc2)CC1`, for which the growth in the assay with DU-145 prostate was 97.3%; in the assay with K-562 leukemia it was 24.6%; in the assay on MALME-3M melanoma, 92.6%; in the assay on MDA-MB-231 breast, 103%; in the assay on RXF 393 renal, 109%; in the assay with SF-268 CNS it was 97.6%. Besides, the growth in the assay with SF-295 CNS was 101%; with SF-539 CNS, 98.3%; in the assay on UACC-257 melanoma it was 94.5%; in the assay on M14 melanoma, 95%; in the assay with HCT-15 colon, 54.3%; with HT29 colon, 88.5%. The growth in the assay with SNB-75 CNS was 94.2%; in the assay on SNB-19 CNS it was 96.4%; with U251 CNS, 94.6%; in the assay on PC-3 prostate it was 96.4%; in the assay on SK-MEL-5 melanoma, 96%; with UACC-62 melanoma, 100%. Moreover, the values for the growth with LOX IMVI melanoma and in the assay on SK-MEL-28 melanoma were 29.3% and 104%, respectively.
Take `CCOC(=O)C/C(=N\Nc1cc(=O)[nH]c2ccc(Br)cc12)C(=O)OCC`: the growth in the assay with DU-145 prostate was 104%; in the assay on K-562 leukemia, 24.2%; in the assay on MALME-3M melanoma, 90.5%; in the assay with MDA-MB-231 breast, 102%; in the assay with RXF 393 renal, 104%; in the assay on SF-268 CNS, 100%. Further, the growth with SF-295 CNS is 102%; with SF-539 CNS, 99.8%; with UACC-257 melanoma, 111%; in the assay with M14 melanoma, 96.8%; with HCT-15 colon, 99.3%; in the assay on HT29 colon, 107%. Further, the growth in the assay on SNB-75 CNS was 88.2%; with SNB-19 CNS it was 99.5%; with U251 CNS, 108%; in the assay on PC-3 prostate, 87.4%; in the assay with SK-MEL-5 melanoma it was 95.1%; with UACC-62 melanoma it was 90.6%. Also, the growth with LOX IMVI melanoma is 94.4%; in the assay on SK-MEL-28 melanoma, 107%.
As for `Cc1ccc2c(n1)C(=O)C(Br)=C(CC(C)C)C2=O`, the growth is 109% in the assay with DU-145 prostate; 33.8% with K-562 leukemia; 99.7% with MALME-3M melanoma; 91.4% in the assay with MDA-MB-231 breast; 102% in the assay on RXF 393 renal; 96.2% in the assay with SF-268 CNS. Also, the growth is 102% in the assay with SF-295 CNS; 97.7% in the assay with SF-539 CNS; 85.1% in the assay on UACC-257 melanoma; 102% with M14 melanoma; 104% with HCT-15 colon; 108% in the assay with HT29 colon. Moreover, the growth is 97.3% with SNB-75 CNS; 101% with SNB-19 CNS; 97.8% in the assay with U251 CNS; 97.5% in the assay on PC-3 prostate; 98.1% in the assay on SK-MEL-5 melanoma; 93.9% in the assay on UACC-62 melanoma. The growth in the assay on LOX IMVI melanoma is 98.1%; in the assay with SK-MEL-28 melanoma it was 105%.
As to `CCOC(=O)C(=O)C(C(=O)OCC)c1ccccc1` (stereo not given), the growth with DU-145 prostate is 120%; in the assay on K-562 leukemia, 86.7%; in the assay on MALME-3M melanoma, 93.2%; in the assay on MDA-MB-231 breast, 94.1%; in the assay with RXF 393 renal, 113%; in the assay with SF-268 CNS it was 103%. For the same compound, the growth in the assay on SF-295 CNS was 139%; with SF-539 CNS it was 118%; in the assay on UACC-257 melanoma, 123%; with M14 melanoma it was 100%; in the assay with HCT-15 colon, 108%; in the assay with HT29 colon, 116%. The growth in the assay with SNB-75 CNS is 107%; in the assay on SNB-19 CNS, 103%; with U251 CNS, 112%; in the assay on PC-3 prostate, 101%; in the assay on SK-MEL-5 melanoma it was 106%; with UACC-62 melanoma, 109%. The growth in the assay with LOX IMVI melanoma is 106%; with SK-MEL-28 melanoma, 109%.
As to `C=C1C(=O)O[C@H]2[C@H]1CC/C(COC(=O)C(=O)c1cn(C)c3ccc(Cl)cc13)=C\CC[C@@]1(C)O[C@@H]21`, the growth in the assay with DU-145 prostate was -96% (active); with K-562 leukemia it was 3.09% (active); in the assay on MALME-3M melanoma, -65.6% (active); with MDA-MB-231 breast, -68.7% (active); in the assay on RXF 393 renal, -97% (active); in the assay on SF-268 CNS, -65.1% (active). The growth with SF-295 CNS was -65.4% (active); in the assay on SF-539 CNS it was -70.9% (active); in the assay on UACC-257 melanoma, -84.1% (active); in the assay on M14 melanoma, -77.3% (active); in the assay on HCT-15 colon it was -62.8% (active); with HT29 colon, -71.3% (active). The growth with SNB-75 CNS is -98.3% (active); with SNB-19 CNS it was -75% (active); in the assay with U251 CNS it was -95.3% (active); with PC-3 prostate, -70.5% (active); in the assay with SK-MEL-5 melanoma, -100% (active); in the assay on UACC-62 melanoma, -82.5% (active). Also, the growth in the assay with LOX IMVI melanoma was -84.5% (active); with SK-MEL-28 melanoma, -64.6% (active).
